Values joined by “and” are separate entries in the source; they are usually repeats but may differ in a detail not shown here. Equal values may be shown once. Measured potencies and affinities stand elsewhere.

Assay [1] has as its system Staphylococcus aureus. The note with it: Concentration 32 ug.mL-1; ASSAY_TEST Inhibition of Bacterial Growth; detection method Absorption (OD600); MEDIA CAMHB; plate type 384well; NBS; CORNING #3640; time 18 hr.
In assay [2] the test system is Escherichia coli. The note with it: Concentration 32 ug.mL-1, ASSAY_TEST Inhibition of Bacterial Growth, detection method Absorption (OD600), MEDIA CAMHB, plate type 384well, NBS, CORNING #3640, time 18 hr.

As for `Cl.ClCCCCN1CCCCC1`, the Inhibition in assay [1] was 1.62%; in assay [2], -1.96%.

As for `O=C(Cc1c[nH]c2ccccc12)N/N=C/c1ccco1`, the Inhibition in assay [1] is 4.9%; in assay [2], -3.66%.

In the case of `N#Cc1c(-c2cccc([N+](=O)[O-])c2)c2ccc3ccccc3c2oc1=O`, the Inhibition in assay [2] (32 ug/mL) is -5.38% and -17.97% and -15.63%.

In the case of `C#CCN(C)c1nc(N)c(C#N)cc1C#N`, the Inhibition in assay [2] (32 ug/mL) is -6.57% and -4.54%.

As to `Cc1ccc(CNNC(=O)c2cc3ccccc3n2C)cc1`, the Inhibition was -9.87% in assay [1] and -8.9% in assay [2].

Regarding `COC(=O)/C(=C/c1ccc(O)cc1)NC(=O)c1ccccc1`, the results for the Inhibition in assay [1] and in assay [2] were 4.82% and 15.96%, respectively.

Take `CCOC(=O)c1c[nH]c2ccc(OCc3ccccc3)cc12`: the Inhibition in assay [1] is reported as 5.22%; in assay [2] it was 6.31%.

In the case of `C#CCNC.O=C(O)C(=O)O`, the values for the Inhibition in assay [1] and in assay [2] were 24.36% and 23.06%, respectively.

Consider `CCOC(=O)C1=C(C)OC(N)=C(C#N)C1c1ccc(OC)c(OC)c1` (stereo not given), for which the results for the Inhibition in assay [1] and in assay [2] were 21.72% and -10.4%, respectively.

On to `C#CCN1CCc2nc3nc(N4CCCC4)c(C#N)cc3c(N)c2C1`, for which the Inhibition in assay [1] is 24.32%; in assay [2] it was -2.2%.

Turning to `COc1cccc(C2c3c(ccc4ccccc34)OC(=N)C2(Br)C#N)c1` (stereo not given), in assay [2] (32 ug/mL), the Inhibition is -22.74% and -4.85%.

As to `C#CCN1CCc2nc3nc(N(C)C)c(C#N)cc3c(N)c2C1`, the Inhibition in assay [1] is on record as 32.37%; in assay [2], -3.45%.

For the compound `CCOC(=O)C1=C(C)OC(N)=C(C#N)C1c1ccccc1OC` (stereo not given), the Inhibition is listed as 23.12% in assay [1] and -9.51% in assay [2].

`C#CCN1CCc2nc3nc(NC4CCN(Cc5ccccc5)CC4)c(C#N)cc3c(N)c2C1`: the values for the Inhibition in assay [1] and in assay [2] were 26.68% and -8.32%, respectively.

As to `CCOC(=O)/C(=C\c1ccccc1)C(=O)c1ccccc1`, the Inhibition in assay [1] amounted to 9.55%; in assay [2], 10.95%.

Regarding `CCC(Cc1ccccc1)NNC(=O)c1cc2ccccc2[nH]1` (stereo not given), the figures for the Inhibition in assay [1] and in assay [2] were -3.17% and -1.51%, respectively.

`C#CCNc1ncc(C#N)c(N)n1`: the Inhibition in assay [1] is 8.61%; in assay [2], -16.66%.

On to `COc1ccc(C2C(C#N)=C(N)Oc3ccc4ccccc4c32)cc1` (stereo not given), for which the Inhibition in assay [1] is 37.68%; in assay [2], -4.54%.

`COc1ccc2c(ccn2C)c1`: the Inhibition in assay [1] is on record as 6.16%; in assay [2] it was 8.07%.

In the case of `COc1nc2ccc(C)cc2cc1C=O`, the Inhibition in assay [1] amounted to 18.14%; in assay [2], 18.17%.

Regarding `Cc1nc(NCc2ccccc2)c2cnn(-c3ccccc3)c2n1`, the results for the Inhibition in assay [1] and in assay [2] were 7.38% and 5.64%, respectively.

Turning to `Cl.ClCCCN1CCCCC1`, the Inhibition in assay [1] turned out to be 19.47%; in assay [2], 17.01%.

In the case of `Cl.NNN1CCc2ccccc21`, the Inhibition is 25.31% in assay [1] and 10.83% in assay [2].

`C#CCN(Cc1ccccc1)c1nc(N)c(C#N)c(-c2ccccc2)c1C#N`: the Inhibition in assay [1] is recorded as 11.64%; in assay [2] it was -2.54%.

In the case of `CC1=NC(=Cc2ccccc2)C(=O)S1`, the results for the Inhibition in assay [1] and in assay [2] were 13.03% and 9.12%, respectively.

Turning to `N#Cc1cc(C#N)c(N2CCC(Cc3ccccc3)CC2)nc1N`, the Inhibition was -2.68% in assay [1] and -8.44% in assay [2].

Regarding `COc1nc2nc3c(c(N)c2cc1C#N)CN(Cc1ccccc1)CC3`, the results for the Inhibition in assay [1] and in assay [2] were 9.36% and 4.83%, respectively.

For `Cc1nc2c3c(C)nn(-c4ccccc4)c3ncn2n1`, the Inhibition turned out to be 11.24% in assay [1] and 12.68% in assay [2].

Consider `COc1cc(C2c3c(nc4c(c3N)CCC4)Oc3ccc4ccccc4c32)ccc1O` (stereo not given), for which the Inhibition in assay [1] amounted to 11.79%; in assay [2], 11.06%.

Take `COc1ccc(C=C2N=C(c3ccccc3)SC2=O)cc1`: the values for the Inhibition in assay [1] and in assay [2] were 12.36% and 7.03%, respectively.

Regarding `N#Cc1c(N)nc(NCCC2CCN(Cc3ccccc3)CC2)c(C#N)c1-c1ccccc1`, the Inhibition is on record as 34.16% in assay [1] and -9% in assay [2].

Take `COc1ccc(/C=C2/N=C(c3ccccc3)OC2=O)cc1OC`: the Inhibition was -19.31% in assay [1] and -9.68% in assay [2].

With `Nc1c2c(nc3c1C(c1ccccc1)c1ccc4ccccc4c1O3)CCCC2` (stereo not given), the Inhibition in assay [1] is 23.6%; in assay [2] it was -5.04%.

Turning to `N#CC1=C(N)Oc2ccc3ccccc3c2C1`, the Inhibition is 5.91% in assay [1] and -5.32% in assay [2].

With `CCOC(=O)c1cc2cc(OCc3ccccc3)ccc2[nH]1`, the Inhibition in assay [1] was found to be 7.82%; in assay [2], 5.9%.

`O=C1NC(=S)N/C1=C\c1ccccc1`: the Inhibition in assay [1] was found to be 13.95%; in assay [2], 8.87%.

On to `Cl.N#Cc1c(N)nc(NCCO)c(C#N)c1-c1ccccc1`, for which the Inhibition is on record as 32.81% in assay [1] and -7.39% in assay [2].

As to `C#CCN(C)c1nc(NCC2CCN(Cc3ccccc3)CC2)c(C#N)c(-c2ccccc2)c1C#N`, the Inhibition in assay [1] is on record as 6.97%; in assay [2], -2.4%.

`COc1ccc(C2C(C#N)=C(N)Oc3c2ccc2ccccc32)cc1OC` (stereo not given): the Inhibition in assay [2] is recorded as -16.13%.

Regarding `COc1ccc2cc(C3C4=C(CC(C)(C)CC4=O)Oc4nc5c(c(N)c43)CCCCC5)c(Cl)nc2c1` (stereo not given), the Inhibition in assay [1] came out at 27.31%; in assay [2], 12.92%.

On to `CC(=O)N1CC(=O)NC1=S`, for which the results for the Inhibition in assay [1] and in assay [2] were 18.21% and 15.12%, respectively.

For `O=C1OC(c2ccccc2)=NC1=Cc1ccc(Cl)cc1`, the results for the Inhibition in assay [1] and in assay [2] were 14.11% and 10.9%, respectively.

The Inhibition is the change of the read-out against control, counted positive when it falls.

These data come from ChEMBL document CHEMBL4513135, “CO-ADD screening of IQOG CSIS (Spain) compounds”.
